Results filed as inconclusive are left out. A call without a number means that no potency is given here. Active and inactive are the calls of the source. The call rests on the fitted dose curve; in most records, active means well fitted curve in the direction sought with a large enough effect; inconclusive means small, poorly fitted or top-dose-only effect, or another doubt; inactive means no such curve, though single readings can be large; an effect the other way counts as inactive or inconclusive.
Experiment: qHTS of pediatric cancer cell lines to identify multiple opportunities for drug repurposing: Primary screen for Rh41 cells (AID 1347108); further: nearly all actives have a fitted effect of over 70% in size
Conditions: Rh41 rhabdomyosarcoma viability, CellTiter-Glo luminescence, 48 h; series mostly up to 46 µM
In short: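 Luminescence from CellTiter-Glo served as readout of metabolically active cells after 48 h compound exposure. Titrations: MIPE 11-point, from 0.78 nM; NPC 8-point, from 0.59 nM (final). Concentration-response curves came straight from the primary screen.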
Potency means the concentration at half of the fitted maximal effect.

Compound | Potency
Cc1cn([C@H]2C[C@H](N=[N+]=[N-])[C@@H](CO)O2)c(=O)[nH]c1=O | inactive
CC(C)(Oc1ccc(C2CC2(Cl)Cl)cc1)C(=O)O (centres undefined) | inactive
COc1ccc2c(c1)c(CC(=O)O)c(C)n2C(=O)c1ccc(Cl)cc1 | inactive
CCOC(=O)Nc1ccc(NCc2ccc(F)cc2)nc1N | inactive
C[C@H]1c2cccc(O)c2C(O)=C2C(=O)[C@]3(O)C(O)=C(C(N)=O)C(=O)[C@@H](N(C)C)[C@@H]3[C@@H](O)[C@@H]21 | inactive
NC12CC3CC(CC(C3)C1)C2 | inactive
CN(C)CCC=C1c2ccccc2C=Cc2ccccc21 | inactive
CN1C(C(=O)Nc2ccccn2)=C(O)c2ccccc2S1(=O)=O | inactive
CN1CCC(=C2c3ccccc3CC(=O)c3sccc32)CC1 | inactive
CC(CCc1ccc(O)cc1)NCCc1ccc(O)c(O)c1 (centres undefined) | inactive
Cc1cc(C(C)(C)C)cc(C)c1CC1=NCCN1 | inactive
OCCN(CCO)c1nc(N2CCCCC2)c2nc(N(CCO)CCO)nc(N3CCCCC3)c2n1 | inactive
Cc1cn([C@H]2C=C[C@@H](CO)O2)c(=O)[nH]c1=O | inactive
COc1ccc2[nH]cc(CCNC(C)=O)c2c1 | inactive
COc1ccccc1OCC(O)CN1CCN(CC(=O)Nc2c(C)cccc2C)CC1 (centres undefined) | inactive
C[C@](N)(Cc1ccc(O)c(O)c1)C(=O)O | inactive
Fc1ccc([C@@H]2CCNC[C@H]2COc2ccc3c(c2)OCO3)cc1 | inactive
CC(C)C(=O)Nc1ccc([N+](=O)[O-])c(C(F)(F)F)c1 | 11.8 µM (active)
O=C1Cc2cc(CCN3CCN(c4nsc5ccccc45)CC3)c(Cl)cc2N1 | inactive
CC(C(=O)O)c1cccc(C(=O)c2ccccc2)c1 (centres undefined) | inactive
O=c1c(-c2ccc(O)cc2)coc2cc(O)cc(O)c12 | inactive
CC1COc2c(N3CCN(C)CC3)c(F)cc3c(=O)c(C(=O)O)cn1c23 (centres undefined) | inactive
Cn1c(=O)c2[nH]cnc2n(C)c1=O | inactive
CN1CCC(=C2c3ccccc3C=Cc3ccccc32)CC1 | inactive
O=c1[nH]cc(F)c(=O)[nH]1 | inactive
CCC1(c2ccccc2)C(=O)NCNC1=O | inactive
CC(COc1ccccc1)N(CCCl)Cc1ccccc1 (centres undefined) | inactive

Experiment: qHTS of pediatric cancer cell lines to identify multiple opportunities for drug repurposing: Confirmatory screen for NB1643 cells (AID 1347109); further: nearly all actives have a fitted effect of over 45% in size
Conditions: NB1643 neuroblastoma cell viability; series mostly up to 45.9 µM
In short: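 Viability after 48 h compound treatment at 37C, 500-1,000 cells/well, read as ATP luminescence with CellTiter-Glo. Primary screens used 11-point (MIPE, 0.78 nM-46 µM) or 8-point (NPC, 0.59 nM-46 µM) final concentrations; follow-up screens used 11-point dilutions.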

Compound | Potency
NC12CC3CC(CC(C3)C1)C2 | inactive
CC(CCc1ccc(O)cc1)NCCc1ccc(O)c(O)c1 (centres undefined) | inactive
CC(C)C(=O)Nc1ccc([N+](=O)[O-])c(C(F)(F)F)c1 | inactive
NC(=O)NO | inactive
CC(COc1ccccc1)N(CCCl)Cc1ccccc1 (centres undefined) | 16.5 µM (active)

Experiment: qHTS of pediatric cancer cell lines to identify multiple opportunities for drug repurposing: Confirmatory screen for A673 cells (AID 1347110); further: nearly all actives have a fitted effect of over 65% in size
Conditions: A673 Ewing sarcoma cell viability; series mostly up to 45.9 µM
In short: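 Forty-eight-hour viability assay. Follow-up compounds ran at 11-point dilutions; positive control bortezomib at 2.3 uM final, neutral control DMSO.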

Compound | Potency
NC12CC3CC(CC(C3)C1)C2 | inactive
CC(C)C(=O)Nc1ccc([N+](=O)[O-])c(C(F)(F)F)c1 | 10.4 µM (active)
NC(=O)NO | 0.414 µM (active)

Experiment: qHTS of pediatric cancer cell lines to identify multiple opportunities for drug repurposing: Confirmatory screen for SK-N-MC cells (AID 1347111);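 further: cells exposed to compound for 48 h before the readout; nearly all actives have a fitted effect of over 70% in size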
Conditions: SK-N-MC cell viability; series mostly up to 45.9 µM
In short: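 SK-N-MC cells at 500-1,000 cells/well in growth media were pre-incubated 5 h, then exposed to compounds at 11-point dilutions for 48 h at 37 degrees C, 5% CO2. Viability was read as CellTiter-Glo luminescence.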

Compound | Potency
NC12CC3CC(CC(C3)C1)C2 | inactive
CC(CCc1ccc(O)cc1)NCCc1ccc(O)c(O)c1 (centres undefined) | 9.27 µM (active)
NC(=O)NO | inactive
CC(COc1ccccc1)N(CCCl)Cc1ccccc1 (centres undefined) | 10.4 µM (active)

From PubChem BioAssay (NCATS)
